Results on 15 compounds are retold here after the supplement of paper PMC10503962.

Structures are written as SMILES.

This assay concerns Trichuris muris adult worms. Nature of the assay: mean motility score (Paragon pixel variance) of adult worms (arbitrary units); higher = more motile worms, i.e. less anthelmintic effect; extreme values may be limits of the assay. As to conditions: 100 µM; 24 h. In outline: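 Films of 200 frames spaced 100 ms apart were taken on an automated phenotyping platform after worms had spent 24 h at 37°C and 5% CO2. Those worms were single adult Trichuris muris from infected NOD SCID mice, each in a 96-well plate well with 100 μL RPMI-1640 plus antibiotics and drug at 100 μM (1% v/v DMSO). Paragon pixel-variance analysis produced the motility score, averaged over replicate wells. Testing used three worms in three wells per drug across three separate occasions, with vehicle and positive controls.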
Compound `Cc1cc(Nc2ncc(Cl)c(Nc3ccccc3S(=O)(=O)C(C)C)n2)c(OC(C)C)cc1C1CCNCC1` [ceritinib] came in with a mean motility score of 1.33.
Regarding `Cc1cc2cc3c(C)cc(=O)oc3c(C)c2o1` [trioxsalen], the mean motility score is 2070.
For the compound `Cc1onc(-c2ccccc2)c1-c1ccc(S(N)(=O)=O)cc1` [valdecoxib], the mean motility score came out at 3610.
The value for `Cc1ccc(C)c(OCCCC(C)(C)C(=O)O)c1` [gemfibrozil] was 3280; that for `COC(=O)CCC(=O)CN.Cl` [methyl aminolevulinate hydrochloride] was 2550; that for `Cl.Fc1ccc([C@@H]2CCNC[C@H]2COc2ccc3c(c2)OCO3)cc1` [paroxetine hydrochloride] was 1300.
The value for `c1ccc(-c2ccc(C(c3ccccc3)n3ccnc3)cc2)cc1` (stereo not given) [bifonazole] was 20; that for `CCOC(=O)C1=C(COCCN)NC(C)=C(C(=O)OC)C1c1ccccc1Cl` (stereo not given) [amlodipine] was 8.67.
For `COc1ccccc1O` [guaiacol] the value was 2150.
The compound `NCCS` [cysteamine] had a mean motility score of 2360.
The value for `CC(=O)Oc1cccc2c1C(=O)c1c(OC(C)=O)cc(C(=O)O)cc1C2=O` [diacerein] was 0; that for `CCCN[C@H]1CCc2nc(N)sc2C1.Cl.Cl` [pramipexole dihydrochloride] was 3620; that for `CC(C)(C)NCC(O)c1ccc(O)c(CO)c1.O=S(=O)(O)O` (stereo not given) [albuterol sulfate] was 1690.
For `Cc1oncc1C(=O)Nc1ccc(C(F)(F)F)cc1` [leflunomide] the value was 2250; for `Nc1ccc(S(=O)(=O)Nc2ncccn2)cc1` [sulfadiazine], 2030.
